Drawing on the supplement of paper PMC10941209, this text covers cell viability for 37 compounds.

In this test the test system is HFF. Nature of the test: cell viability relative to DMSO control; higher = less cytotoxic. Conditions: 1 µM; 72 h. On the procedure: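 Single-dose cytotoxicity screen of the MMV Pandemic Response Box at 1 uM on human foreskin fibroblasts (HFF), 72 h at 37 C. Viability measured by MTT (OD 550 nm) and normalised to the DMSO control (% survival).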
What is called cell viability is the share of living cells, or the viability signal relative to a control. In turn, `COC(=O)Nc1nc2cc([S+]([O-])c3ccccc3)ccc2[nH]1` (configuration not stated) registered a cell viability of 64.6%.

`C=CCc1cc(Cc2cnc(N)nc2N)cc(OC)c1O`: the cell viability turned out to be 72.9%.

The compound `Cn1cncc1[C@@](N)(c1ccc(Cl)cc1)c1ccc2c(c1)c(-c1cccc(Cl)c1)cc(=O)n2C` came in with a cell viability of 61.1%.

For the compound `O=[N+]([O-])c1ccc2c(CCc3c[nH]c4ccccc34)c[nH]c2c1`, the cell viability is 61.9%.

`COc1ccccc1NC(=O)c1ccccc1Sc1ccc([N+](=O)[O-])cc1` registered a cell viability of 55.7%.

`CCCCOC(=O)Nc1cc2nc(C3CCCCC3)[nH]c2cc1N(CC)CC` displayed a cell viability of 72.1%.

Turning to `O=C(NCc1cccc2ccccc12)c1cccs1`, the cell viability is 66%.

For `CN1CCN(c2ccc3[nH]c(-c4ccc5[nH]c(-c6ccc(O)cc6)nc5c4)nc3c2)CC1`, the cell viability came out at 68.8%.

`CNC(=O)C1O[C@@H](n2cnc3c(NCc4cccc(I)c4)nc(Cl)nc32)[C@H](O)[C@@H]1O` (some centres not stated) gave a cell viability of 61.2%.

On to `Cc1ccc(Oc2ccccc2-c2csc(N=C3NCCCN3)n2)c(C)c1`, for which the cell viability was determined as 68.5%.

The compound `CCCCCCCCC(CP(=O)(O)C(C)N)C(=O)O` (configuration not stated) showed a cell viability of 61.8%.

`CC(=O)O[C@H]1C[C@@]2(C)[C@@H](C[C@@H](O)[C@H]3[C@@]4(C)CC[C@@H](O)[C@@H](C)[C@@H]4CC[C@@]32C)/C1=C(\CCC=C(C)C)C(=O)O` gave a cell viability of 63.5%.

In turn, `CCc1nc(N)nc(N)c1C#CC(C)c1cc(OC)cc(-c2ccncc2)c1` (configuration not stated) displayed a cell viability of 79.3%.

`O=C(Cc1ccccc1F)Nc1nc2ccccc2[nH]1` returned a cell viability of 69.7%.

The compound `CCCC(=O)OCCc1ccccc1` yielded a cell viability of 65.3%.

`Fc1ccc2c(/C=C/c3cccnc3)c[nH]c2c1` yielded a cell viability of 63.2%.

In turn, `COc1cc(NCc2ccc3nc(N)nc(N)c3c2C)cc(OC)c1OC` had a cell viability of 63.7%.

As to `COc1ccc(CNC(=O)C(NS(=O)(=O)c2ccc3nc(C)sc3c2)C(C)C)cc1` (configuration not stated), the cell viability is 64.5%.

In turn, `NC(=O)c1[nH]c2ccc(S(N)(=O)=O)cc2c1-c1ccccc1` registered a cell viability of 75.8%.

Compound `Cc1cccc(C)c1C(=O)Nc1nc(-c2ccccn2)cc2ccccc12` showed a cell viability of 74.7%.

Take `CCc1c(O)nc2ccc(F)cc2c1OCC1CCC1`: the cell viability came to 56.8%.

For `CC(C)Oc1ccc(-n2cnc3cc(/C=C\c4ccc(C(C)(C)O)cc4)ccc32)cc1`, the cell viability turned out to be 64.2%.

`Cc1cccc(CC(=O)N[C@H]2CCOC2=O)c1` gave a cell viability of 77.2%.

Regarding `Cc1c(CN(C)C(=O)/C=C/c2cnc3c(c2)C(C)(C)C(=O)N3)oc2ccccc12`, the cell viability amounted to 63.6%.

The compound `CCc1cc(Nc2cc(=O)n(CCN3CCN(C(=O)c4ccccc4)CC3)c(=O)[nH]2)ccc1C` yielded a cell viability of 68.7%.

Compound `CCCCCCC1c2ccc(O)cc2Oc2cc(O)ccc21` displayed a cell viability of 72.2%.

Regarding `Oc1ccc(NCc2ccccc2OCc2ccccc2)cc1`, the cell viability amounted to 70.1%.

`C[Si]1(C)CCN(Cc2cc(-c3ccc(Cl)cc3)n(-c3ccc(Cl)cc3)n2)CC1` showed a cell viability of 82.5%.

As for `C[C@H]1[C@@H](c2cccc(C(F)(F)F)c2)OC(=O)N1C(=O)NCc1cncc2ccccc12`, the cell viability was 70%.

`CC(C)(C)c1cc(C(=O)/C(C#N)=N/Nc2cccc(Cl)c2)no1` showed a cell viability of 53%.

With `Cc1[nH]c2ccccc2c1CCNCc1ccc(/C=C/C(=O)NO)cc1`, the cell viability amounted to 19%.

As for `CC1=C(/C=C/C(C)=C/C=C/C(C)=C/C(=O)Nc2ccc(O)cc2)C(C)(C)CCC1`, the cell viability was determined as 70.8%.

`COC(=O)Nc1nc2c(C)cccc2[nH]1`: the cell viability was determined as 69.3%.

Regarding `CC(=O)Oc1ccccc1C(=O)Nc1ncc([N+](=O)[O-])s1`, the cell viability was found to be 62.8%.

`O=C1NC(=O)C(Br)=C1Br`: the cell viability is 63.1%.

Turning to `Cc1ncc([N+](=O)[O-])n1CC(C)O` (configuration not stated), the cell viability was found to be 68.8%.

Compound `COc1ccc(SCC(=O)N2c3ccccc3Sc3ccccc32)cc1` came in with a cell viability of 69.2%.
